Test results taken from PubChem BioAssay AID1671192 (National Center for Advancing Translational Sciences (NCATS), 2021).
Inconclusive results are not listed. Calls of active or inactive are those of the source. The call rests on the fitted dose curve; in most records, active means well fitted curve in the direction sought with a large enough effect; inconclusive means small, poorly fitted or top-dose-only effect, or another doubt; inactive means no such curve, though single readings can be large or run the other way.

What follows are molecules tested against Polyunsaturated fatty acid lipoxygenase ALOX15 (Homo sapiens) (UniProt P16050) (assay: Counterscreen qHTS for inhibitors of human arachidonate 12S-lipoxygenase (ALOX12): ALOX15 Assay). Details: purified ALOX15 enzyme activity; series mostly up to 110 µM.
Outline: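 Xylenol orange–ferric complex formation, read as the 573 nm to 405 nm absorbance ratio, tracks product from 50 uM arachidonic acid turned over for 30 min at RT. Enzyme is 40 nM ALOX15, pH 7.5 HEPES buffer, compound-preincubated 15 min.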

Polyunsaturated fatty acid lipoxygenase ALOX15 (Homo sapiens), sequence (P16050 whole entry, looked up): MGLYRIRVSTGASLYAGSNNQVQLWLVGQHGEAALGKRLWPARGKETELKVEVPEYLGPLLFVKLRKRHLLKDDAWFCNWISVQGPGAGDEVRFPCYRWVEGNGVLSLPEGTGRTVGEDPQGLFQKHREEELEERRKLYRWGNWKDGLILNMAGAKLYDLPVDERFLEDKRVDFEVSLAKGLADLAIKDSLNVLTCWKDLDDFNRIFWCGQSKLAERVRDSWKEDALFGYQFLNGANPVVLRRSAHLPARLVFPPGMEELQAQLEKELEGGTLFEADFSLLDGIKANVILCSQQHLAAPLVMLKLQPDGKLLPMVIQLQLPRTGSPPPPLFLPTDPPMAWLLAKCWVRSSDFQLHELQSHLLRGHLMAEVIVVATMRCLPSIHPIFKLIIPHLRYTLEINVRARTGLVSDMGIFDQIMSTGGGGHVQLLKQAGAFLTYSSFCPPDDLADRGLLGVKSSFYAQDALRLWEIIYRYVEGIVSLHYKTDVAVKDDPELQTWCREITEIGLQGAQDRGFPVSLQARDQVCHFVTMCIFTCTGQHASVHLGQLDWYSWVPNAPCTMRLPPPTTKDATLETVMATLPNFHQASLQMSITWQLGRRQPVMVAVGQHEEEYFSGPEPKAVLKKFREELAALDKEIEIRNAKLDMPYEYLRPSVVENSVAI

| Compound | outcome |
| --- | --- |
| COc1ccc(C(=O)N2Cc3ccccc3CC23CCCN(C(=O)CCCN)C3)cc1 (centres undefined) | inactive |
| CC(=O)NCC(=O)N1Cc2ccccc2CC2(CCCN(CC3CCNC3)C2)C1 (centres undefined) | inactive |
| Fc1ccc(CN2CCC3(CC(c4cccc(C(F)(F)F)c4)=NO3)C2)cc1 (centres undefined) | inactive |
| O=C(c1ccc2c(c1)OCO2)N1CCC2(CC1)C(=O)Nc1ccccc12 | inactive |
| O=C1NCc2ccccc2CC12CCN(Cc1cccc(F)c1F)C2 (centres undefined) | inactive |
| CN1CC(=O)N(C2CCCNCC2)Cc2c1ncnc2N1CCc2ccccc2C1 (centres undefined) | inactive |
| c1ccc2c(CN3CC(Oc4ccc5c(c4)OCO5)C3)cccc2c1 | inactive |
| Cc1ccc(C(=O)N2CCCC3(CC(c4cccnc4)=NO3)C2)cc1 (centres undefined) | inactive |
| Cc1ccc(-c2cccc(CN)c2)c(C)c1 | inactive |
| CCN1CCC(c2nc3ccc(C)cc3c(=O)[nH]2)CC1 | inactive |
| COc1ccccc1C(=O)N1CCc2nc(C3CC3)nc(-c3ccc(Cl)cc3)c2C1 | inactive |
| CC(=O)NCCC(=O)N1Cc2ccccc2CC2(CCN(CC3CCNC3)CC2)C1 (centres undefined) | inactive |
| CN1CC(=O)N(C2CCCNCC2)Cc2c1ncnc2N1CCSCC1 (centres undefined) | inactive |
| CN1CC(=O)N(C2CCNCC2)Cc2c(NCCN3CCOCC3)ncnc21 | inactive |
| CN(C)CCCC(=O)N1Cc2ccccc2CC2(CCCCN2CC2CCNCC2)C1 (centres undefined) | inactive |
| COc1ccc(CC(=O)N2Cc3ccccc3CC3(CCN(CC4CCNC4)C3)C2)cc1 (centres undefined) | inactive |
| CCCN1CCCC2(Cc3ccccc3CN(C(=O)Cc3ccccc3)C2)C1 (centres undefined) | inactive |
| O=C1NCc2ccccc2CC12CCN(Cc1ccc(F)cc1)C2 (centres undefined) | inactive |
| COc1ccc(CN2CCCCC23Cc2ccccc2CNC3=O)c(OC)c1 (centres undefined) | inactive |
